In PubChem BioAssay (EPA / NIEHS) one finds AC50 and outcome data, which are given here for 29 molecules.

Calls of active or inactive are those of the source. Rule for the calls: active = hit-call score of the fitted dose curve at least 0.9, where 1 is the maximum; inactive = score below 0.9.

As a reminder, the AC50 is the midpoint of the concentration-response curve, whichever way the signal moves.

System in one experiment: not listed separately
Kind of experiment: CCTE_Padilla_ZF_Score.General: CCTE's 144 Hour Post-fertilization zebrafish Assay Score for General Malformation, Padilla Lab (AID 2284411). The method, boiled down: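 Wild-type zebrafish embryos were plated singly at 6-8 hpf in 10% Hanks' and exposed in sealed wells at 26C until rinsed on 5 dpf. At 6 dpf two blinded assessors scored mortality, hatching and malformations by stereomicroscopy; gain-of-signal versus DMSO.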
As to `C=Cc1ccncc1`, the AC50 is 22600 nM (active).

As to `FC(F)(F)COCC(F)(F)F`, the outcome was inactive.

Consider `C[C@@H]1CCN(C(=O)[C@H](CCCN=C(N)N)NS(=O)(=O)c2cccc3c2NC[C@H](C)C3)[C@@H](C(=O)O)C1`, for which the result was inactive.

For the molecule `c1ccc(Oc2ccccc2)cc1`, the outcome was inactive.

As to `CCCCCC(C=O)=Cc1ccccc1`, the outcome was inactive.

Consider `CC1(C)C2=CCCC(C)(C)[C@]23CC[C@H]1C3`, for which the outcome was inactive.

Take `CCN(CC)C(=O)N(CC)CC`: the call was inactive.

In the case of `c1ccc(CCc2ccccc2)cc1`, the outcome was inactive.

With `C=C(C)C(=O)OCCOCCOCCOC(=O)C(=C)C`, the outcome was inactive.

As to `COc1ccc(CCN2CCC(Nc3nc4ccccc4n3Cc3ccc(F)cc3)CC2)cc1`, the AC50 is 439 nM (active).

For the molecule `C=C(C)C(=O)OCCOCCOCCOCCOC(=O)C(=C)C`, the molecule was classed as inactive.

As to `CN(c1nccc(=O)[nH]1)C1CCN(c2nc3ccccc3n2Cc2ccc(F)cc2)CC1`, the molecule was called inactive.

The next experiment has as its system TTR (gene 7276). The experiment in a line: CCTE_GLTED_hTTR_0.125uM: CCTE's human Transthyretin (hTTR) Inhibition Assay, with 0.125uM TTR, Great Lakes Toxicology and Ecology Division (GLTED) Lab (AID 2284431).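 Note: hits lower the fluorescence signal relative to DMSO baseline.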 The method, boiled down: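 Activity is defined as decreased ANSA fluorescence (ex 380, em 475) from human transthyretin, 0.125uM, following 2-hour chemical exposure in a cell-free setup, with DMSO as baseline.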
On to `O=[N+]([O-])c1ccc(O)cc1C(F)(F)F`, for which the AC50 was 111 nM (active).

As for `CC(C)CCCCCCCCCCCCCCC(=O)O`, the AC50 was 891 nM (active).

Take `CC(C)c1ccccc1O`: the AC50 was 32400 nM (active).

Regarding `Nc1ccccc1[N+](=O)[O-]`, the AC50 is 20300 nM (active).

As for `N[C@@H](Cc1cc(I)c(Oc2cc(I)c(O)c(I)c2)c(I)c1)C(=O)O`, the AC50 is 82.2 nM (active).

On to `O=C(Nc1ccc2c(O)c(N=Nc3ccc(N=Nc4ccc(S(=O)(=O)O)cc4)cc3)c(S(=O)(=O)O)cc2c1)c1ccccc1`, for which the AC50 is 9920 nM (active).

For the molecule `CCCCC(CC)COC(=O)c1ccc(O)cc1` (centres undefined), the AC50 was 434 nM (active).

With `Cc1cc(S(=O)(=O)O)ccc1N=Nc1c(O)ccc2ccccc12`, the AC50 was 79 nM (active).

Turning to `CCCCCCCCc1ccc(S(=O)(=O)O)cc1`, the AC50 is 2970 nM (active).

For the molecule `OCc1cccc(Oc2ccccc2)c1`, the AC50 was 12200 nM (active).

On to `Cc1ccc(S(=O)(=O)Oc2ccc(N=Nc3ccc(-c4ccc(N=Nc5c(O)ccc6cc(S(=O)(=O)O)cc(S(=O)(=O)O)c56)c(C)c4)cc3C)cc2)cc1`, for which the AC50 is 912 nM (active).

For the molecule `Oc1ccc2cc(SSc3ccc4cc(O)ccc4c3)ccc2c1`, the AC50 is 113 nM (active).

As for `COc1ccc(N=Nc2cc(C)c(N=Nc3ccc(S(=O)(=O)O)cc3)cc2OC)cc1`, the AC50 is 385 nM (active).

Consider `C=C[Si]1(C)O[Si](C)(C=C)O[Si](C)(C=C)O[Si](C)(C=C)O1` (centres undefined), for which the AC50 is 50000 nM (active).

Take `CCCCCCC(CO)CCCC` (centres undefined): the AC50 was 46700 nM (active).

For `BrCc1cccc(Oc2ccccc2)c1`, the AC50 was 4220 nM (active).

Turning to `Nc1ccc2cc(S(=O)(=O)O)cc(O)c2c1N=Nc1ccccc1C(F)(F)F`, the AC50 was 39.7 nM (active).
